Data published in PubChem BioAssay (NCI).
This is part of a sample that, as a whole, favours compounds with a hit. Of some 83,000 tested, about 20% had one in any assay.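 In brief: 96-well plates, 48 h treatment, single concentration, percent growth endpoint.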 Values without a mark were called inactive. Active and inactive are the calls of the source. How the source made its calls: active means growth percent below 10; inactive means the rest.

Each compound was assayed on RXF 393 renal (assay: NCI-60 one-dose screen, 48 h (100 = growth as untreated, 0 = no growth, -100 = all killed)). Settings: 10 µM unless noted.

| Compound | growth |
| --- | --- |
| COc1ccccc1-c1ccc2c(N)c(C(=O)c3ccc4c(c3)OCO4)sc2n1 | 75.3% |
| CC(=O)C1=C(O)C=C2Oc3c(C(=O)/C=C/c4cc(C(F)(F)F)cc(C(F)(F)F)c4)c(O)c(C)c(O)c3[C@]2(C)C1=O | -48.6% (active) |
| CC/C=C\C[C@H](O)C/C=C1/C(=O)C=C[C@@H]1C/C=C\CCCC(=O)NC(C)C | -64.8% (active) |
| COc1ccc(C(=O)c2sc3nc4c(cc3c2N)CCCC4)cc1OC | 31.6% |
| CS(CCCCN=C=S)=NC(=O)c1c(F)c(F)c(F)c(F)c1F (stereo not drawn) | 41.9% |
| COc1ccc(-c2c(C)noc2-c2ccc(O)cc2O)cc1 | 90.7% |
| COc1ccc(C(=O)c2sc3nc(-c4ccccc4OC)ccc3c2N)cc1OC | 55.8% |
| NC1=CC(=O)C(=O)c2ccccc21 | 100% |
| COc1ccc(C(=O)c2sc3nc4c(c(C(F)(F)F)c3c2N)CN(C(C)=O)CC4)cc1OC | 74.7% |
| COc1cc(C(=O)/C=C/c2c(C)n([O-])c3ccc(C)cc3[n+]2=O)cc(OC)c1OC | -32.4% (active) |
| COc1cc(C2C(C(=O)c3cccs3)=C(O)C(=O)N2CCN2CCOCC2)cc(OC)c1OC (stereo not drawn) | 100% |
| COC(=O)C12C3C(=O)N(c4ccc(OC)cc4)C(=O)C3C(c3cn(-c4ccccc4)nc3C)N1[C@H](c1cn(-c3ccccc3)nc1C)[C@@H]1C(=O)N(c3ccc(OC)cc3)C(=O)[C@@H]12 (stereo partly drawn) | 102% |
| COc1cc(C2CC(=O)Nc3c2cnn3Cc2ccco2)cc2c1OCCO2 (stereo not drawn) | 62.4% |
| COc1ccc(C2CC(=O)Nc3c2c(C)nn3-c2nc3ccccc3[nH]2)cc1 (stereo not drawn) | 101% |
| CCn1cc2c(cc1=O)-c1nc3ccccc3c3ccnc(c13)C2=O | 63.5% |
| NCc1cn2cc(Cl)sc2n1 | 98.9% |
| CCOc1ccc(Nc2nc(-c3c(C)nc4ncccn34)cs2)cc1 | -1.2% (active) |
| N#CC1=C(N)Oc2c(ccc3ccccc23)C1c1cccs1 (stereo not drawn) | 8.35% (active) |
| CCOC(=O)C12CCCC1=CC(=O)CC2 (stereo not drawn) | 113% |
| CCCC(=O)Oc1ccc(/C(=C(/CC)Cc2ccccc2)c2ccc(OCCN3CCCC3)cc2)cc1 | 68.2% |

| Compound | growth |
| --- | --- |
| C=C1CCC2C3(C)COC(c4ccc(OC)cc4Br)OC3CCC2(C)C1/C=C/C1=CCOC1=O (stereo not drawn) | 90% |
| CS(=O)(=O)c1c(Nc2ccccc2)n[nH]c1N | 114% |
| CC/C=C\C[C@H](O)C/C=C1/C(=O)C=C[C@@H]1C/C=C\CCCC(N)=O | -81% (active) |
| CCN(CC)C12CCCCC1(C)C(C#N)(C#N)C(C#N)=C(N)O2 (stereo not drawn) | 144% |
| O=C1c2c[n+](Cc3ccccc3)ccc2-c2nc3ccccc3c3ccnc1c23 | -57.1% (active) |
| Cc1nn(-c2nc3ccccc3[nH]2)c2c1C(c1ccc3c(c1)OCO3)CC(=O)N2 (stereo not drawn) | 8.03% (active) |
| O=c1ccc2cc3ccccc3cc2[nH]1 | 93.7% |
| O=C(Nc1cccc2[nH]c(C(F)(F)F)nc12)c1ccc(Br)cc1F | 51.8% |
| COc1cc(-c2cnc3nonc3n2)c(OC)c2c1OCO2 | 90.9% |
| COc1cnc2c(c1)C(=O)c1c-2n(CCCBr)c(=O)c2cc([N+](=O)[O-])ccc12 | -10.8% (active) |
| Clc1cccc(Nc2nc(Nc3cnc4ccccc4c3)c3[nH]cnc3n2)c1 | 69.7% |
| COc1cc(C2CC(=O)c3c(C)nn(-c4nc5ccccc5[nH]4)c3C2)cc(OC)c1OC (stereo not drawn) | 30.3% |
| CC(C)Oc1nc2c(c(=O)n(C)c(=O)n2C)n1C | 116% |
| CC/C=C\C[C@H](F)C/C=C1/C(=O)C=C[C@@H]1C/C=C\CCCC(=O)OC | -45.5% (active) |
| Cc1ccn2c(-c3csc(Nc4cccc(O)c4)n3)c(C)nc2c1 | 0.213% (active) |
| O=C(/C=C/c1cc2ccccc2[nH]c1=O)/C=C/c1cc2ccccc2[nH]c1=O | -91.8% (active) |
| COc1ccc(-c2cnoc2-c2cc(OC)c3c(c2)OCCO3)cc1 | 32.3% |
| CC/C(Cc1ccccc1)=C(\c1ccc(OCCN2CCCC2)cc1)c1ccc(OC(C)=O)cc1 | 65% |
| C[C@]12C[C@@H](c3ccoc3)OC(=O)[C@@H]1CC[C@]1(C)[C@@H]2CC[C@@H](O)[C@]1(C)O | 102% |

The compounds below were run on SF-268 CNS in the same assay as above. Settings: 10 µM unless noted.

| Compound | growth |
| --- | --- |
| COc1ccccc1-c1ccc2c(N)c(C(=O)c3ccc4c(c3)OCO4)sc2n1 | 84.3% |
| CC(=O)C1=C(O)C=C2Oc3c(C(=O)/C=C/c4cc(C(F)(F)F)cc(C(F)(F)F)c4)c(O)c(C)c(O)c3[C@]2(C)C1=O | -18.1% (active) |
| CC/C=C\C[C@H](O)C/C=C1/C(=O)C=C[C@@H]1C/C=C\CCCC(=O)NC(C)C | 35.4% |
| COc1ccc(C(=O)c2sc3nc4c(cc3c2N)CCCC4)cc1OC | 63.9% |
| CS(CCCCN=C=S)=NC(=O)c1c(F)c(F)c(F)c(F)c1F (stereo not drawn) | 86.8% |
| COc1ccc(-c2c(C)noc2-c2ccc(O)cc2O)cc1 | 82% |
| COc1ccc(C(=O)c2sc3nc(-c4ccccc4OC)ccc3c2N)cc1OC | 64.7% |
| NC1=CC(=O)C(=O)c2ccccc21 | 93.3% |
| COc1ccc(C(=O)c2sc3nc4c(c(C(F)(F)F)c3c2N)CN(C(C)=O)CC4)cc1OC | 85% |
| COc1cc(C(=O)/C=C/c2c(C)n([O-])c3ccc(C)cc3[n+]2=O)cc(OC)c1OC | 59% |
| COc1cc(C2C(C(=O)c3cccs3)=C(O)C(=O)N2CCN2CCOCC2)cc(OC)c1OC (stereo not drawn) | 97.9% |
| COC(=O)C12C3C(=O)N(c4ccc(OC)cc4)C(=O)C3C(c3cn(-c4ccccc4)nc3C)N1[C@H](c1cn(-c3ccccc3)nc1C)[C@@H]1C(=O)N(c3ccc(OC)cc3)C(=O)[C@@H]12 (stereo partly drawn) | 104% |
| COc1cc(C2CC(=O)Nc3c2cnn3Cc2ccco2)cc2c1OCCO2 (stereo not drawn) | 82.5% |
| COc1ccc(C2CC(=O)Nc3c2c(C)nn3-c2nc3ccccc3[nH]2)cc1 (stereo not drawn) | 47.9% |
| CCn1cc2c(cc1=O)-c1nc3ccccc3c3ccnc(c13)C2=O | 54.3% |
| NCc1cn2cc(Cl)sc2n1 | 111% |
| CCOc1ccc(Nc2nc(-c3c(C)nc4ncccn34)cs2)cc1 | 28.4% |
| N#CC1=C(N)Oc2c(ccc3ccccc23)C1c1cccs1 (stereo not drawn) | 9.29% (active) |
| CCOC(=O)C12CCCC1=CC(=O)CC2 (stereo not drawn) | 103% |
| CCCC(=O)Oc1ccc(/C(=C(/CC)Cc2ccccc2)c2ccc(OCCN3CCCC3)cc2)cc1 | 67.4% |

| Compound | growth |
| --- | --- |
| C=C1CCC2C3(C)COC(c4ccc(OC)cc4Br)OC3CCC2(C)C1/C=C/C1=CCOC1=O (stereo not drawn) | 89% |
| CS(=O)(=O)c1c(Nc2ccccc2)n[nH]c1N | 111% |
| CC/C=C\C[C@H](O)C/C=C1/C(=O)C=C[C@@H]1C/C=C\CCCC(N)=O | 27.3% |
| CCN(CC)C12CCCCC1(C)C(C#N)(C#N)C(C#N)=C(N)O2 (stereo not drawn) | 99.6% |
| O=C1c2c[n+](Cc3ccccc3)ccc2-c2nc3ccccc3c3ccnc1c23 | -1.74% (active) |
| Cc1nn(-c2nc3ccccc3[nH]2)c2c1C(c1ccc3c(c1)OCO3)CC(=O)N2 (stereo not drawn) | 19.3% |
| O=c1ccc2cc3ccccc3cc2[nH]1 | 75.5% |
| O=C(Nc1cccc2[nH]c(C(F)(F)F)nc12)c1ccc(Br)cc1F | 29.1% |
| COc1cc(-c2cnc3nonc3n2)c(OC)c2c1OCO2 | 99% |
| COc1cnc2c(c1)C(=O)c1c-2n(CCCBr)c(=O)c2cc([N+](=O)[O-])ccc12 | 9.06% (active) |
| Clc1cccc(Nc2nc(Nc3cnc4ccccc4c3)c3[nH]cnc3n2)c1 | 82.4% |
| COc1cc(C2CC(=O)c3c(C)nn(-c4nc5ccccc5[nH]4)c3C2)cc(OC)c1OC (stereo not drawn) | 7.82% (active) |
| CC(C)Oc1nc2c(c(=O)n(C)c(=O)n2C)n1C | 100% |
| CC/C=C\C[C@H](F)C/C=C1/C(=O)C=C[C@@H]1C/C=C\CCCC(=O)OC | 26% |
| Cc1ccn2c(-c3csc(Nc4cccc(O)c4)n3)c(C)nc2c1 | 39.5% |
| O=C(/C=C/c1cc2ccccc2[nH]c1=O)/C=C/c1cc2ccccc2[nH]c1=O | -36% (active) |
| COc1ccc(-c2cnoc2-c2cc(OC)c3c(c2)OCCO3)cc1 | 19.9% |
| CC/C(Cc1ccccc1)=C(\c1ccc(OCCN2CCCC2)cc1)c1ccc(OC(C)=O)cc1 | 76% |
| C[C@]12C[C@@H](c3ccoc3)OC(=O)[C@@H]1CC[C@]1(C)[C@@H]2CC[C@@H](O)[C@]1(C)O | 106% |
